From PubChem BioAssay (NCI)
About 83,000 compounds went through this panel and 20% of them were active in at least one assay; those are over-represented in the sample as a whole.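 Single-concentration screen, 48 h exposure, 96-well plates. Endpoint: percent growth. Below 10 = active.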 The source made the active and inactive calls.

tested on: SNB-19 CNS; test: NCI-60 one-dose screen, 48 h (100 = growth as untreated, 0 = no growth, -100 = all killed); conditions: 10 µM unless noted

Row | SMILES | growth
1 | CN1CCN(Cc2ccc(NC(=O)c3cncc(C#Cc4cnc5ccc(N6CCN(C)CC6)nn45)c3)cc2C(F)(F)F)CC1 | -29.3% (active)
2 | O=C(O)c1cn(C2CC2)c2cc(N3CCN(C(=O)CN4C(=O)CSC4=O)CC3)c(F)cc2c1=O | 100% (inactive)
3 | NC/C(=C/F)COc1ccc2nc(NCc3cccnc3)oc2c1 | 105% (inactive)
4 | C=C(C)[C@@H]1CC[C@]2(C(=O)NCCCCCN(CCC#N)CCC#N)CC[C@]3(C)[C@H](CC[C@@H]4[C@@]5(C)CCC(=O)C(C)(C)[C@@H]5CC[C@]43C)[C@@H]12 | 107% (inactive)
5 | CCCCNNC(=O)c1ccc(-c2cccc(F)c2F)cc1 | 54.6% (inactive)
6 | C#Cc1ccc(C(=O)NCc2ccc(/C=C/C(=O)c3nccn3C)cc2)cc1 | 16.9% (inactive)
7 | COc1ccc(/C(N)=N/C(N)=N/c2nc3ccccc3s2)cc1 | 86.2% (inactive)
8 | O=C(CN1CCN(c2cc(=O)[nH]c3ccc(F)cc23)CC1)Nc1ccc(Cl)cc1 | 21.3% (inactive)
9 | Cc1ccc(-n2cc(/C=C/C(=O)c3ccc(O)cc3)c(-c3ccc(S(C)(=O)=O)cc3)n2)cc1 | 75.6% (inactive)
10 | O=S(=O)(NCCCNc1nccc(-c2[nH]c(-c3ccccc3)nc2-c2ccc(Cl)c(O)c2)n1)c1cccc(F)c1 | 82.9% (inactive)
11 | Cc1cc(-c2ccc(Cl)cc2)n(Cc2nnc(SCC(=O)Nc3ccc(S(N)(=O)=O)cc3)n2C2CCCCC2)n1 | 97.6% (inactive)
12 | Oc1cccc2ccc(-c3nnc(SCc4ccc(O)c5ncccc45)n3-c3ccccc3)nc12 | 9.4% (active)
13 | Cc1ccc(-c2nn(-c3ccccc3)cc2/C=C/C(=O)c2ccc(NC(=O)CCCCCCC(=O)NO)cc2)cc1 | 81.9% (inactive)
14 | CC(C)(C)c1ccc(C(=O)Nc2sc3c(c2C(N)=O)CCC(O)C3)cc1 (stereo not drawn) | 64.9% (inactive)
15 | O=C(Nc1ccc2c(ccn2Cc2ccccn2)c1)c1ccnnc1 | 102% (inactive)
16 | CC(C)(C)c1ccc(C(=O)Nc2sc3c(c2C(N)=O)CC/C(=N\O)C3)cc1 | 26.7% (inactive)
17 | NC(N)=Nc1ccc(Oc2cccc(Nc3ccc(Cl)cc3)c2)cn1 | 23.8% (inactive)
18 | CCc1cccc(NC(=O)CNc2cc(S(=O)(=O)N(C)C)cc(C)c2C)c1 | 97.3% (inactive)
19 | COc1ccc(N2C(=O)c3cc(Cl)ccc3NC2SCc2ccccc2)cc1 (stereo not drawn) | 95.7% (inactive)

Row | SMILES | growth
20 | O=C(CN1CCN(c2cc(=O)n(-c3ccccc3)c3ccccc23)CC1)Nc1nc(-c2ccc(Cl)cc2)cs1 | 64% (inactive)
21 | COc1ccc(C2c3sc4c(C)cccc4c3Oc3nc(CC(=O)Nc4ccccc4)[nH]c(=O)c32)cc1 (stereo not drawn) | 89% (inactive)
22 | O=C(/C=C/c1ccc(F)cc1)c1ccc(O)cc1 | 91.4% (inactive)
23 | Cn1ccnc1C(=O)/C=C/c1ccc(NC(=O)c2c(F)c(F)c(F)c(F)c2F)cc1 | 98.3% (inactive)
24 | Nc1cc(-c2c[nH]c3ccc(Br)cc23)nc2cc(-c3c[nH]c4ccc(Br)cc34)nn12 | 41.2% (inactive)
25 | C#CCC#CCN1CCC[C@H]1C(=O)NCC(=O)OC | 98.9% (inactive)
26 | COc1cc(/C=C/C(=O)c2ccc(NC(=O)CSc3nnc(-c4ccc(-c5nc6ccc(Cl)cc6[nH]5)cc4)o3)cc2)cc(OC)c1OC | 89% (inactive)
27 | Oc1cccc2ccc(-c3nnc(SCc4ccc(O)c5ncccc45)o3)nc12 | 12.9% (inactive)
28 | NS(=O)(=O)c1ccc(Nc2nc(SCc3ccccc3)nc3ccccc23)cc1 | 78.2% (inactive)
29 | O=C1[C@@H]2Cc3c([nH]c4ccccc34)[C@H](c3c(Cl)cccc3Cl)N2C(=O)CN1C1CCN(CC2CCCCC2)CC1 | 71.5% (inactive)
30 | NS(=O)(=O)c1ccc(Nc2nc(N/N=C/c3c[nH]c4ccccc34)nc(Nc3ccccc3)n2)cc1 | 56.7% (inactive)
31 | N#Cc1c(-c2cccs2)cc(-c2cnccn2)nc1SCC(=O)Nc1ccc(Br)cc1 | 69.4% (inactive)
32 | COc1ccc(Cn2cc3c(c2-c2cc(OC)c(OC)c(OC)c2)CCc2c(CN4CCOCC4)noc2-3)cc1 | 27.1% (inactive)
33 | C=CCn1c(SCC(=O)Nc2ccc(C(=O)/C=C/c3ccc(C)cc3)cc2)nnc1-c1c[nH]c2ccccc12 | 87.5% (inactive)
34 | COc1ccccc1C(=O)Nc1cccc2c1C(=O)C(=O)C=C2 | 106% (inactive)
35 | COc1cc(-c2nn(C(C)(C)C)cc2-c2ccnc(NCCCNS(=O)(=O)c3ccc(Cl)cc3)n2)ccc1Cl | 87.1% (inactive)
36 | CCc1cccc2c3c(sc12)C(c1ccc(Cl)cc1)C(C#N)=C(/N=C/c1ccc(Cl)cc1)O3 (stereo not drawn) | 20.1% (inactive)
37 | C=C(C=O)[C@@H]1CC[C@]2(COC(C)=O)CC[C@]3(C)C(CC[C@@H]4[C@@]5(C)CC[C@H](OC(C)=O)C(C)(C)[C@@H]5CC[C@]43C)[C@@H]12 (stereo partly drawn) | 5.36% (active)
38 | COc1ccccc1N1CCN(C2=CC(=O)C(C)=C(C)C2=O)CC1 | 104% (inactive)
